Consider 13 molecules from PubChem BioAssay.

Assay [1] can be described thus: inhibitors of TNFa-induced NFkB p65 translocation, primary screen, imaging, HUVEC, MLSMR starter and 10KST1 sets (AID 438;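 active = inhibition above 20% together with a positive visual image hit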;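 note: compound added about 3h40 before a 20 min TNFalpha stimulation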;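 for inhibition: signal is the nuclear over cytoplasmic p65 intensity ratio per well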). The following applies: HUVEC TNFa-induced p65 nuclear translocation; cell count: measured here: nuclei count (cytotoxicity indicator), at 2.08 µM; inhibition: at 2 µM, stronger effect = higher value, 0% TNFa-plus-vehicle, 100% no-TNFa wells.
Assay [2] is described as follows: inhibitors of mutant huntingtin aggregation, primary screen, imaging, exon1htt(103Q)mCFP cells, high-content imaging (AID 483).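 For nuclei count: percent of the per-plate median nuclei count of sample wells.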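 Note: compound exposure lasted 3 days before fixation.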 The following applies: exon1htt(103Q)mCFP cell line, aggregate imaging, at 2 µM; inhibition of aggregation: stronger effect = higher value; nuclei count: measured here: cell count, toxicity.
Assay [3] can be described thus: inhibitors of E-selectin induction by TNFa, primary screen, imaging, HUVEC, immunofluorescence, MLSMR starter and 10KST1 sets (AID 487;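 active = visually confirmed hit in the image check and inhibition above 20%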;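 for inhibition: signal is fraction of cell area covered by stained E-selectin grains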;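 for nuclei count: 100% = median nuclei count of all wells on the same plate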). The following applies: HUVEC TNFalpha-induced E-selectin immunofluorescence imaging, at 2 µM; inhibition: stronger effect = higher value; nuclei count: measured here: cell number, toxicity.
Assay [4] concerns the target Voltage-gated potassium channel subunit beta-2 (Rattus norvegicus) (UniProt P62483). In words: KvBeta enzyme negative modulators, primary screen, biochemical, NADPH fluorescence (AID 622;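 active = fluorescence slope higher than the sample average by over 3 SD, cut at about -0.22 in these data, passing the limit was not always enough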;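 note: slope of raw intensity against log time taken from 70 to 1610 s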). The following applies: recombinant KvBeta, 4-cyanobenzaldehyde reduction, at 10 µM, stronger effect = higher value.
Assay [5] has the same target. Description: KvBeta positive modulators, primary screen, biochemical, NADPH fluorescence (AID 623;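 active = NADPH fluorescence slope more negative than the mean of all samples by about 3 SD, 99.7% confidence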;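 note: fluorescence intensity change per second fitted from 20 to 320 s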). The following applies: Recombinant KvBeta, NADPH fluorescence decrease slope, 10 min; at 10 µM; stronger effect = lower value.
Assay [6] deals with Alpha-2C adrenergic receptor (Homo sapiens) (UniProt P18825). Description: modulators of alpha2C/GIRK thallium flux, primary screen, cell-based, HEK293 alpha2C/GIRK1/2 (AID 624;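 active = fluorescence slope after compound addition differing from the mean of all screened samples at 99.7% confidence, in either direction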;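 note: slope of fluorescence ratio to pre-addition baseline per second over 15 to 24 s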). The following applies: thallium flux BTC fluorescence, at 10 µM, actives lie on both sides.
Alpha-2C adrenergic receptor (Homo sapiens), sequence (P18825 whole entry, looked up): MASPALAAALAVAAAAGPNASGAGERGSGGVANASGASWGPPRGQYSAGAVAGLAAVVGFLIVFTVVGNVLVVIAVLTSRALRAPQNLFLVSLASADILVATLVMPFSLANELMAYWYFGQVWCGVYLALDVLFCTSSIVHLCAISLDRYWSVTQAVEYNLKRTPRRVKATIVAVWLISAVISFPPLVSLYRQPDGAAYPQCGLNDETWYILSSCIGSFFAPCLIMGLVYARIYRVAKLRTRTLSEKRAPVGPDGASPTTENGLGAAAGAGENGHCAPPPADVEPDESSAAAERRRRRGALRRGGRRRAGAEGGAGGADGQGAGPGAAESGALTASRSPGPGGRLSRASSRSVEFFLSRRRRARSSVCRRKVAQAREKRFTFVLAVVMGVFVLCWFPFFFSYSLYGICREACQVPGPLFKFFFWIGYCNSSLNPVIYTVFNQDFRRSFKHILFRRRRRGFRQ
Assay [7] in a line: inhibitors of Sendai virus-induced IRF3 signaling, primary screen, TLR/RLR signaling modifier project, cell-based, Sendai virus stimulus, luciferase, 10K MLSCN set (AID 602276;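 active = inhibition at or above 50% at 10 µM; inactive = inhibition below 50%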;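 note: firefly luciferase from ISG56 promoter only with Renilla not read in this screen; 0% = Sendai virus plus DMSO and 100% = medium plus DMSO without virus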). The following applies: HEK293 RL24 IRF3 luciferase reporter, at 10 µM, stronger effect = higher value. On the technique in general: A reporter such as luciferase makes a cellular process visible.
Assay [8] in a line: inhibitors of poly I:C-induced TLR3 signaling, primary screen, cell-based, poly I:C stimulus, luciferase, 10K MLSCN set (AID 602277;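 active = inhibition of the reporter signal at or above 50%; inactive = inhibition below 50%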). The following applies: HEK293-TLR3 RL24 IRF3 luciferase reporter, at 10 µM, stronger effect = higher value.

Calls of active or inactive are those of the source.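 Rule for the calls, unless noted: active = visual image review flags a hit and inhibition of aggregation exceeds 20%; inconclusive = visual hit but inhibition at or below 20%; inactive = no hit on visual image review.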

Voltage-gated potassium channel subunit beta-2 (Rattus norvegicus), sequence (P62483 whole entry, looked up): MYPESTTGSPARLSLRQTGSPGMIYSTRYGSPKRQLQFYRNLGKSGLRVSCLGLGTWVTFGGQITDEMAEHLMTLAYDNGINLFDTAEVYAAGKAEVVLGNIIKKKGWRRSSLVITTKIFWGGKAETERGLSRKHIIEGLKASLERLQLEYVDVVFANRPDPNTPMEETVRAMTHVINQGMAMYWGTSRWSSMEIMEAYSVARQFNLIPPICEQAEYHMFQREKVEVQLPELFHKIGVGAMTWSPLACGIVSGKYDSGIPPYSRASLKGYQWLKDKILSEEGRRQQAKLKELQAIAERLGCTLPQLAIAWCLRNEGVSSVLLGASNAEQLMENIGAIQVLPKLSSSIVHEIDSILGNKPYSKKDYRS

`Cc1ccc(C)c(NC(=O)CC(NCCCN2CCOCC2)C(=O)O)c1` (stereo not drawn): in assay [1], the cell count was found to be 494. Also, the inhibition (in general, the change of the read-out against control, counted positive when it falls) in assay [1] was -13.6% (inactive); in assay [3], -34.4% (inactive); in assay [7], 19.6% (inactive); in assay [8] it was 20.7% (inactive). Further, the inhibition of aggregation in assay [2] was 2.6% (inactive). The figures for the nuclei count in assay [2] and in assay [3] were 71.5% and 81.2%, respectively. In addition, the fluorescence slope in assay [4] was -0.512 (inactive). Further, in assay [5], the NADPH fluorescence slope was 3.9e-05 (inactive). Besides, in assay [6], the slope is 0.00589 (inactive).

For `CCCn1c(C)nc2c(c1=O)c1nc3ccccc3nc1n2CCc1ccccc1`, the cell count in assay [1] came to 470. The inhibition in assay [1] is -3.1% (inactive); in assay [3], -102% (inactive); in assay [7] it was 3.36% (inactive); in assay [8], 0.543% (inactive). The inhibition of aggregation in assay [2] was 6.9% (inactive). Besides, the figures for the nuclei count in assay [2] and in assay [3] were 100% and 222%, respectively. In assay [4], the fluorescence slope is -0.303 (inactive). For the same molecule, the NADPH fluorescence slope in assay [5] is 2.6e-05 (inactive). In assay [6], the slope is 0.00428 (inactive).

Regarding `O=C(CSc1nccn1Cc1ccccc1)Nc1nccs1`, the cell count in assay [1] amounted to 388. Besides, the inhibition in assay [1] is -0.7% (inactive); in assay [3] it was -16.7% (inactive); in assay [7], -30.1% (inactive); in assay [8], -82.1% (inactive). For the same molecule, the inhibition of aggregation in assay [2] is 10.4% (inactive). The nuclei count was determined as 83.7% in assay [2] and 118% in assay [3]. Further, in assay [4], the fluorescence slope was -0.512 (inactive). In assay [5], the NADPH fluorescence slope is -2.7e-05 (inactive). For the same molecule, the slope in assay [6] was 0.00698 (inactive).

Take `COC(=O)c1cc(-c2c(C)oc3cc(O)ccc3c2=O)c(C)o1`: the cell count in assay [1] turned out to be 609. In addition, the inhibition in assay [1] is -2.2% (inactive); in assay [3], -117% (inactive); in assay [7], 4.96% (inactive); in assay [8], 1.06% (inactive). For the same molecule, in assay [2], the inhibition of aggregation is -24% (inactive). For the same molecule, the nuclei count in assay [2] stood at 114%; in assay [3], 167%. Also, in assay [4], the fluorescence slope was -0.129 (active). Moreover, the NADPH fluorescence slope in assay [5] was 2.7e-05 (inactive). Moreover, the slope in assay [6] was 0.0074 (inactive).

As for `CCN1C(=O)C2(C(C#N)=C(N)Oc3n[nH]c(C(C)C)c32)c2ccccc21` (stereo not drawn), in assay [1], the cell count was determined as 679. In addition, the inhibition in assay [1] is -4.5% (inactive); in assay [3], 2.2% (inactive); in assay [7] it was 20.9% (inactive); in assay [8] it was 21.2% (inactive). Also, the inhibition of aggregation in assay [2] was -20.7% (inactive). In addition, the figures for the nuclei count in assay [2] and in assay [3] were 104% and 97%, respectively. Besides, in assay [4], the fluorescence slope was -0.485 (inactive). Also, the NADPH fluorescence slope in assay [5] is -3.1e-05 (inactive). The slope in assay [6] is 0.005 (inactive).

For `Cc1cccc2cc(CN(CCCO)C(=O)Nc3ccc(Cl)cc3)c(=O)[nH]c12`, the cell count in assay [1] amounted to 402. For the same molecule, the inhibition in assay [1] is 5.6% (inactive); in assay [3], -307% (inactive); in assay [7], 12.2% (inactive); in assay [8] it was -2.7% (inactive). Further, the inhibition of aggregation in assay [2] was -13% (inactive). Besides, the nuclei count is 117% in assay [2] and 156% in assay [3]. The fluorescence slope in assay [4] is -0.646 (inactive). In assay [5], the NADPH fluorescence slope was 1e-05 (inactive). The slope in assay [6] is 0.00902 (inactive).

Regarding `CCn1c(C(=O)N2CCCC(C(=O)NCCCc3ccccc3)C2)cc2sccc21` (stereo not drawn), the cell count in assay [1] came to 618. The inhibition in assay [1] was -12% (inactive); in assay [3], -19.4% (inactive); in assay [7] it was -0.231% (inactive); in assay [8] it was -1.26% (inactive). Further, the inhibition of aggregation in assay [2] is 40.9% (active). Further, the nuclei count came to 123% in assay [2] and 104% in assay [3]. Further, the fluorescence slope in assay [4] is -0.583 (inactive). Also, the NADPH fluorescence slope in assay [5] is -1.2e-05 (inactive). For the same molecule, the slope in assay [6] is 0.00576 (inactive).

In the case of `CCOC(=O)c1cc2c(=O)n3ccccc3nc2n(Cc2ccccc2)c1=N`, the cell count in assay [1] was 913. Also, the inhibition is 11.3% (inactive) in assay [1], -109% (inactive) in assay [3], 6.32% (inactive) in assay [7] and 33.2% (inactive) in assay [8]. Moreover, the inhibition of aggregation in assay [2] is 19.9% (inactive). Moreover, the nuclei count in assay [2] amounted to 102%; in assay [3], 117%. For the same molecule, the fluorescence slope in assay [4] was -0.364 (inactive). For the same molecule, the NADPH fluorescence slope in assay [5] is -2.8e-05 (inactive). Besides, the slope in assay [6] was 0.00332 (inactive).

Regarding `C=CCn1c(-c2ccc(OC)cc2)nc2ccccc21`, the cell count in assay [1] came to 386. In addition, the inhibition in assay [1] was -3.5% (inactive); in assay [3], -24.9% (inactive); in assay [7] it was -24.1% (inactive); in assay [8] it was -54.6% (inactive). Further, in assay [2], the inhibition of aggregation was 1% (inactive). Further, the results for the nuclei count in assay [2] and in assay [3] were 96.1% and 86.4%, respectively. Further, the fluorescence slope in assay [4] is -0.488 (inactive). Also, the NADPH fluorescence slope in assay [5] was -4.7e-05 (inactive). In assay [6], the slope is 0.0046 (inactive).

Consider `O=C(C1CCC(N2C(=O)C3CC=CCC3C2=O)CC1)N1CCCCC1` (stereo not drawn), for which the cell count in assay [1] came to 257. The inhibition was 22.4% (active) in assay [1], 23.7% (inactive) in assay [3], 5.96% (inactive) in assay [7] and 27.2% (inactive) in assay [8]. Further, the inhibition of aggregation in assay [2] is 7.8% (inactive). Further, the values for the nuclei count in assay [2] and in assay [3] were 80.1% and 97.6%, respectively. Further, the fluorescence slope in assay [4] is -0.356 (inactive). The NADPH fluorescence slope in assay [5] was -5.2e-05 (inactive). For the same molecule, the slope in assay [6] was 0.00567 (inactive).

`Cc1nc(NCc2ccco2)c2oc3ccccc3c2n1`: the cell count in assay [1] amounted to 337. Further, the inhibition in assay [1] was 15% (inactive); in assay [3], 19.5% (inactive); in assay [7] it was 3.36% (inactive); in assay [8] it was -32.5% (inactive). In addition, the inhibition of aggregation in assay [2] is -4.3% (inactive). Further, the nuclei count turned out to be 94.4% in assay [2] and 96.4% in assay [3]. In addition, in assay [4], the fluorescence slope is -0.389 (inactive). Also, the NADPH fluorescence slope in assay [5] was -1.9e-05 (inactive). In addition, the slope in assay [6] was 0.00599 (inactive).

As for `CCOC(=O)c1c(C)[nH]c(C(=O)Cn2c(=O)c3c(ncn3CC)n(Cc3ccccc3)c2=O)c1C`, the cell count in assay [1] was 752. Also, the inhibition in assay [1] is 4% (inactive); in assay [3] it was -32.2% (inactive); in assay [7], 15.3% (inactive); in assay [8], 24.5% (inactive). Moreover, in assay [2], the inhibition of aggregation was 8.3% (inactive). Moreover, the nuclei count is 88.5% in assay [2] and 127% in assay [3]. The fluorescence slope in assay [4] was -0.29 (inactive). For the same molecule, in assay [5], the NADPH fluorescence slope was -3.2e-05 (inactive). Also, the slope in assay [6] was 0.00419 (inactive).

As to `Cc1nnc(NC(=O)CSc2nc3c(c(=O)n2C)SC(C)C3)s1` (stereo not drawn), in assay [1], the cell count worked out at 734. Further, the inhibition in assay [1] was -4.3% (inactive); in assay [3], -7.8% (inactive); in assay [7], 13.8% (inactive); in assay [8], 34.3% (inactive). Besides, the inhibition of aggregation in assay [2] is -22.2% (inactive). The nuclei count came to 98.5% in assay [2] and 104% in assay [3]. Besides, the fluorescence slope in assay [4] is -0.536 (inactive). In addition, the NADPH fluorescence slope in assay [5] is -6.2e-05 (inactive). Besides, the slope in assay [6] is 0.00476 (inactive).
